{"source": "PubChem BioAssay (NCI)", "note": "About 83,000 compounds went through this panel and 20% of them were active in at least one assay; those are over-represented in the sample as a whole.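 Assay: single dose, 48 h. Readout: percent growth (0 = no net growth; negative = cell death). Active: <10.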 The source made the active and inactive calls."}
{"test_system": "SK-MEL-2 melanoma", "test": "NCI-60 one-dose screen, 48 h (100 = growth as untreated, 0 = no growth, -100 = all killed)", "settings": "10 µM"}
{"compound": "N#Cc1c(NC(=O)c2ccc(C(O)(C(F)(F)F)C(F)(F)F)cc2)sc2c1CCC(=O)C2", "growth": "-27.4% (active)"}
{"compound": "Cn1cc(-c2cc(N)n3nc(-c4c[nH]c5ccc(Br)cc45)cc3n2)c2cc(Br)cnc21", "growth": "-83.6% (active)"}
{"compound": "COc1cc2c(cc1OC)CN(CCCCOc1cc(O)c3c(=O)cc(-c4ccccc4)oc3c1)CC2", "growth": "66.6% (inactive)"}
{"compound": "N#Cc1c(NC(=O)c2ccc(C(F)(F)F)cc2C(F)(F)F)sc2c1CCC(=O)C2", "growth": "-38.2% (active)"}
{"compound": "O=C1Nc2ccc(Cl)cc2/C1=C/c1cccc(OCc2ccccc2)c1", "growth": "28.4% (inactive)"}
{"compound": "O=c1cc(-c2ccccc2)oc2cc(OCCCCNCc3ccccc3)cc(O)c12", "growth": "53.1% (inactive)"}
{"compound": "CC1=N/C(=C\\c2ccc(N(C)C)cc2)C(=O)N1CCc1ccc(S(N)(=O)=O)cc1", "growth": "97.9% (inactive)"}
{"compound": "CC(=O)OC[C@@]1(C)C2CC[C@]3(C)C(CC=C4C5CC(C)(C)CC[C@]5(C(=O)Nc5ccccc5)CC[C@]43C)[C@@]2(C)C[C@@H](OC(C)=O)[C@@H]1OC(C)=O", "note": "(stereo partly drawn)", "growth": "35.4% (inactive)"}
{"compound": "Cc1ccc(-c2cc(-c3cc4ccccc4nc3Cl)[nH]c(=S)n2)cc1", "growth": "11.8% (inactive)"}
{"compound": "O=c1cc(-c2ccccc2)oc2cc(OCCCNCc3ccccc3)cc(O)c12", "growth": "-81.4% (active)"}
{"compound": "COc1ccc(C(=O)Nc2sc3c(c2C#N)CCC(=O)C3)cc1C(F)(F)F", "growth": "-17.6% (active)"}
{"compound": "Cc1cc(C)cc(Oc2cccc(-c3c(C)nnn3C3CCN(CCN(C)C)CC3)n2)c1", "growth": "38.7% (inactive)"}
{"compound": "Nc1nnc(-c2c[nH]c3ccc(F)cc23)c(-c2c[nH]c3ncccc23)n1", "growth": "93.7% (inactive)"}
{"compound": "O=C1Nc2cc(Cl)ccc2/C1=C/c1cccc(OCc2ccc(Br)cc2F)c1", "growth": "-20% (active)"}
{"compound": "Nc1nc(-c2ccccc2)cc(-c2cc3ccccc3nc2Cl)n1", "growth": "97.1% (inactive)"}
{"compound": "Cc1cc(C(F)(F)F)ccc1C(=O)Nc1sc2c(c1C#N)CCC(=O)C2", "growth": "-38.4% (active)"}
{"compound": "O=C(CSc1nnc(-c2ccc3nc(-c4ccccc4)[nH]c3c2)o1)Nc1ccc(Br)cc1", "growth": "81.2% (inactive)"}
{"compound": "COc1ccc2nc(Cl)c(-c3cc(-c4ccccc4)nc(N)n3)cc2c1", "growth": "69.5% (inactive)"}
{"compound": "O=C(CNc1nc(-c2ccccc2)cs1)Nc1ccc(Cl)cc1[N+](=O)[O-]", "growth": "-50.1% (active)"}
{"compound": "C/C(=C\\CSc1ccccc1C(=O)O)CCCC(C)CCCC(C)CCCC(C)C", "note": "(stereo not drawn)", "growth": "-12% (active)"}
{"compound": "COc1ccc2[nH]c(=O)c(CSc3cccc(N)c3)cc2c1", "growth": "64% (inactive)"}
{"compound": "Cn1cc(-c2cc(N)n3nc(-c4c[nH]c5ccc(Br)cc45)cc3n2)c2cccnc21", "growth": "-56.4% (active)"}
{"compound": "N#Cc1c(NC(=O)c2ccc(C(F)(F)F)c(Cl)c2)sc2c1CCC(=O)C2", "growth": "-9.04% (active)"}
{"compound": "COc1ccc(OC)c(/C=N/NC(=O)c2ccc3nc(-c4ccc(Cl)cc4)[nH]c3c2)c1", "growth": "103% (inactive)"}
{"compound": "CC(=O)NNc1ccc2nnc(-c3ccc(Br)cc3)n2n1", "growth": "104% (inactive)"}
{"compound": "COc1cc(OC(F)(F)F)ccc1C(=O)Nc1sc2c(c1C#N)CCC(=O)C2", "growth": "105% (inactive)"}
{"compound": "Cc1nc2c(cnn2-c2ccccc2)c(=O)n1-c1ccc(NC(=O)c2ccc(F)cc2)cc1", "growth": "77.9% (inactive)"}
{"compound": "COc1cccc(/C=N/NC(=O)c2ccc3nc(-c4ccc(Cl)cc4)[nH]c3c2)c1O", "growth": "-95.1% (active)"}
{"compound": "Cc1cccc2cc(-c3cc(-c4ccccc4)nc(=S)[nH]3)c(Cl)nc12", "growth": "27.8% (inactive)"}
{"compound": "Cc1cc2nc3c4ccccc4n(CCO)c3nc2cc1C", "growth": "101% (inactive)"}
{"compound": "OCc1[nH]nc2cc(Nc3ncc4ccc(Br)c(OC5CCC(O)CC5)c4n3)ccc12", "note": "(stereo not drawn)", "growth": "-75.8% (active)"}
{"compound": "COc1cccc(/C=C2\\N=C(C)N(CCc3ccc(S(N)(=O)=O)cc3)C2=O)c1", "growth": "109% (inactive)"}
{"compound": "C=C1CCC2C3(C)COC(c4cc(F)cc(F)c4)OC3CCC2(C)C1C/C=C1/C(=O)OCC1O", "note": "(stereo not drawn)", "growth": "-60.8% (active)"}
{"compound": "CN(C(=O)c1ccc(C(F)(F)F)cc1C(F)(F)F)c1sc2c(c1C#N)CCC(=O)C2", "growth": "96.8% (inactive)"}
{"compound": "N#Cc1c(NC(=O)c2cccc(C(F)(F)F)c2)sc2c1CCC(O)=C2", "growth": "-1.48% (active)"}
{"compound": "COc1cc(/C=N/NC(=O)c2ccc3nc(-c4ccc(Cl)cc4)[nH]c3c2)cc(OC)c1OC", "growth": "-17.3% (active)"}
{"compound": "N#Cc1c(NC(=O)c2ccc(C(F)(F)F)cc2)sc2c1CCC(O)=C2", "growth": "8.44% (active)"}
{"compound": "O=C1Nc2ccc(F)cc2/C1=C/c1cccc(OCc2ccccc2)c1", "growth": "-23.1% (active)"}
